According to the supplement of paper PMC11732987, “Enantioselective OTUD7B fragment discovery through chemoproteomics screening and high-throughput optimisation” (Communications Chemistry, 2025):

What was measured:
Experiment in all cases: log2 ratio of Biotin-Ahx-Ub-VS probe labelling (fragment/DMSO); higher = less target engagement (more negative = stronger competition), active = hit call of the paper (q ≤ 0.05, log2 ratio ≤ -1)
Conditions in all cases: compound concentration: 200 uM; treatment time: 3 h
USP34 = USP34 (UniProt Q70CQ2)
Chain of USP34 (Q70CQ2 whole entry, the tested form may be a part): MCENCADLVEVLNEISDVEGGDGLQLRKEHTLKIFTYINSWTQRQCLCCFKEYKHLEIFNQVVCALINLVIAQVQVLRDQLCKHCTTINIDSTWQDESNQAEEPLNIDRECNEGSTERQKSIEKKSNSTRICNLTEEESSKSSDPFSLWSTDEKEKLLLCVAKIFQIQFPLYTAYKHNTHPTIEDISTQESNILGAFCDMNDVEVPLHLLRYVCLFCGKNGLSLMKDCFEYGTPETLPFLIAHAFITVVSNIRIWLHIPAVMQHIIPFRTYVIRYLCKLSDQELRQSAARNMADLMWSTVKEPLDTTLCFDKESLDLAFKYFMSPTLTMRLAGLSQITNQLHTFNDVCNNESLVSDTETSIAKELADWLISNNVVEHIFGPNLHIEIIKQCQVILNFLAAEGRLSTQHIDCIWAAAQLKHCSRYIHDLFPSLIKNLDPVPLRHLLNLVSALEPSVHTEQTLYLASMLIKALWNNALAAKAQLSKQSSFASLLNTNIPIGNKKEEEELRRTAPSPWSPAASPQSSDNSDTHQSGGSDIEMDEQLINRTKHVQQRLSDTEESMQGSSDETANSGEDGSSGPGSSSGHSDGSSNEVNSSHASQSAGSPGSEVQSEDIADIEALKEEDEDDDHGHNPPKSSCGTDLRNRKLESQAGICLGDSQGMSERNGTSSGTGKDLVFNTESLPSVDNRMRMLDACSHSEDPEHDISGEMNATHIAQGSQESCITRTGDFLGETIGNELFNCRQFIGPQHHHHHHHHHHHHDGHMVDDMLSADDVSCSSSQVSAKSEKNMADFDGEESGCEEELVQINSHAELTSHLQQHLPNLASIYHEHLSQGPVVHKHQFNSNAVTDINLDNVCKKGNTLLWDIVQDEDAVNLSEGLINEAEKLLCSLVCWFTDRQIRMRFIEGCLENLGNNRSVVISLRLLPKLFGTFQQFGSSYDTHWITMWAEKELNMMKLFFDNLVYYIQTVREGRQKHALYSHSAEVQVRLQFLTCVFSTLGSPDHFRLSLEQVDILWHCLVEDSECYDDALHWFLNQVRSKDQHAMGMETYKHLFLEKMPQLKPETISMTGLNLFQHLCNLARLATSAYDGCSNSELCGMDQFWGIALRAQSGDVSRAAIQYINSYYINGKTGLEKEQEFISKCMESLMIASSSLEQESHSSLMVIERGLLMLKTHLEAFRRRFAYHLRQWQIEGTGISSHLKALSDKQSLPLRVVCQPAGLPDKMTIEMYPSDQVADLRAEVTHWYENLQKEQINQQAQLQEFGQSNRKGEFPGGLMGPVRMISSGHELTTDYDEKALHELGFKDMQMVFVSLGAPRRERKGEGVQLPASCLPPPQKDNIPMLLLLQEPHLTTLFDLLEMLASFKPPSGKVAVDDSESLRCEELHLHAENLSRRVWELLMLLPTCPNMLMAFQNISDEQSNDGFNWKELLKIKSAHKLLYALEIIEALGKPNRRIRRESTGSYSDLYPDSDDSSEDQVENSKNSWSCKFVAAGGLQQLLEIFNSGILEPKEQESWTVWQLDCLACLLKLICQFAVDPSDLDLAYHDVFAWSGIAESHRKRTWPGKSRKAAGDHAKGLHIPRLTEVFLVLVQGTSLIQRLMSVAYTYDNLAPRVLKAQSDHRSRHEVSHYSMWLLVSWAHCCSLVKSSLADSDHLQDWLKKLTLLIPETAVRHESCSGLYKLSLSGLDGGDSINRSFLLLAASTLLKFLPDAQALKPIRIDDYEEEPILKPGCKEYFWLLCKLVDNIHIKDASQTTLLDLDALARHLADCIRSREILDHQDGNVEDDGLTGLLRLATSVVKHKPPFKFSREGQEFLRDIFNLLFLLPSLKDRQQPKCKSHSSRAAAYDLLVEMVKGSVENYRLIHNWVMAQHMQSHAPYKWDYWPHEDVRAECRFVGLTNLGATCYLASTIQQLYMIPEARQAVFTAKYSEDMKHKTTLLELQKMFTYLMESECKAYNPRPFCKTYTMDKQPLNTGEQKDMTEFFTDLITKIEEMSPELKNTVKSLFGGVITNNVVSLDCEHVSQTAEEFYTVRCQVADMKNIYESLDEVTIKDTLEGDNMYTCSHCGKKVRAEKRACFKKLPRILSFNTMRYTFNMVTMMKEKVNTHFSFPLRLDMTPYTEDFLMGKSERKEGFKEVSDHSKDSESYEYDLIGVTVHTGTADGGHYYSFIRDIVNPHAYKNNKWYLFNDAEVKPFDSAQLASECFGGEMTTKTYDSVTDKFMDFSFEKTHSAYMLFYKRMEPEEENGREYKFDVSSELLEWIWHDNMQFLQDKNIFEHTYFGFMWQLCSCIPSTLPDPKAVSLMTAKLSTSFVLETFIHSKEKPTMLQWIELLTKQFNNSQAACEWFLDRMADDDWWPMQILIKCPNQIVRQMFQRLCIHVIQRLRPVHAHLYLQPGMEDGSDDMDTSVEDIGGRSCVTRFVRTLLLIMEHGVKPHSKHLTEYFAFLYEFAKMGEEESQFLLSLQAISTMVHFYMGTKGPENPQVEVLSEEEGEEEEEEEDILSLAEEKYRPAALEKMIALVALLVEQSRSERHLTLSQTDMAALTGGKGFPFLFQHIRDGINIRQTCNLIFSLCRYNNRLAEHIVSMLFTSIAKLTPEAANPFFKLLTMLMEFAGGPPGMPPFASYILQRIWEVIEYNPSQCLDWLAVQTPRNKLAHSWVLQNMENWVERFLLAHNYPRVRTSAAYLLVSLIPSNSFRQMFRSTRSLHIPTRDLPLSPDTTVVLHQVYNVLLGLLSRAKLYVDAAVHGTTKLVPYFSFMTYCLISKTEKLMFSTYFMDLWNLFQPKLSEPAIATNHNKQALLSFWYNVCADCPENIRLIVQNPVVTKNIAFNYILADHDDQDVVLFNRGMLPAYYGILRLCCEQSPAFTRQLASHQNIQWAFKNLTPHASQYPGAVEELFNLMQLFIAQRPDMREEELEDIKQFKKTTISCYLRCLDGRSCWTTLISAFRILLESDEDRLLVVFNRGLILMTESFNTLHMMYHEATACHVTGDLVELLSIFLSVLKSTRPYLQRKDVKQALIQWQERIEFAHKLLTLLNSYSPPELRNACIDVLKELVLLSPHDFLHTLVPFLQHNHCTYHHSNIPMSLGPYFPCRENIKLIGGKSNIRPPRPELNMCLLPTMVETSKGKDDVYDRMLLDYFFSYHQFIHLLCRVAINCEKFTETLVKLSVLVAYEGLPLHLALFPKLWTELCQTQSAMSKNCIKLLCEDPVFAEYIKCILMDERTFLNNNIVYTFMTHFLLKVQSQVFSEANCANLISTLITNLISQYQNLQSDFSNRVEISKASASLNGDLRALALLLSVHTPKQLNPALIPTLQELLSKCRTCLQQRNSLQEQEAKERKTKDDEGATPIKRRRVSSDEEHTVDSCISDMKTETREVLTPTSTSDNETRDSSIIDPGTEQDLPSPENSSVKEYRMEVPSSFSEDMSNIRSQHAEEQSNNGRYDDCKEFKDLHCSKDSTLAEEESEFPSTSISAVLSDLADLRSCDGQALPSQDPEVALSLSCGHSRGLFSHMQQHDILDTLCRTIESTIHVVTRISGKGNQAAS
Procedure, shortened: (§1)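 HEK293T lysate (495 µg per sample, in Tris/CHAPS/IGEPAL buffer with protease inhibitors) was exposed in triplicate for 3 h to fragment at 200 µM or to vehicle, then to Biotin-Ahx-Ub-VS at 0.5 µM final for 1 h. Labelled DUBs were enriched on NeutrAvidin, digested with LysC and trypsin, and analysed by diaPASEF LC-MS/MS. Spectronaut label-free quantities were normalised to the global median, and values are average log2 ratios of fragment over vehicle from an unpaired t-test. Only proteins with ≥2 unique peptides were used.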

USP36 = molecular target: T1, USP36 (UniProt Q9P275)
T1 sequence (whole entry): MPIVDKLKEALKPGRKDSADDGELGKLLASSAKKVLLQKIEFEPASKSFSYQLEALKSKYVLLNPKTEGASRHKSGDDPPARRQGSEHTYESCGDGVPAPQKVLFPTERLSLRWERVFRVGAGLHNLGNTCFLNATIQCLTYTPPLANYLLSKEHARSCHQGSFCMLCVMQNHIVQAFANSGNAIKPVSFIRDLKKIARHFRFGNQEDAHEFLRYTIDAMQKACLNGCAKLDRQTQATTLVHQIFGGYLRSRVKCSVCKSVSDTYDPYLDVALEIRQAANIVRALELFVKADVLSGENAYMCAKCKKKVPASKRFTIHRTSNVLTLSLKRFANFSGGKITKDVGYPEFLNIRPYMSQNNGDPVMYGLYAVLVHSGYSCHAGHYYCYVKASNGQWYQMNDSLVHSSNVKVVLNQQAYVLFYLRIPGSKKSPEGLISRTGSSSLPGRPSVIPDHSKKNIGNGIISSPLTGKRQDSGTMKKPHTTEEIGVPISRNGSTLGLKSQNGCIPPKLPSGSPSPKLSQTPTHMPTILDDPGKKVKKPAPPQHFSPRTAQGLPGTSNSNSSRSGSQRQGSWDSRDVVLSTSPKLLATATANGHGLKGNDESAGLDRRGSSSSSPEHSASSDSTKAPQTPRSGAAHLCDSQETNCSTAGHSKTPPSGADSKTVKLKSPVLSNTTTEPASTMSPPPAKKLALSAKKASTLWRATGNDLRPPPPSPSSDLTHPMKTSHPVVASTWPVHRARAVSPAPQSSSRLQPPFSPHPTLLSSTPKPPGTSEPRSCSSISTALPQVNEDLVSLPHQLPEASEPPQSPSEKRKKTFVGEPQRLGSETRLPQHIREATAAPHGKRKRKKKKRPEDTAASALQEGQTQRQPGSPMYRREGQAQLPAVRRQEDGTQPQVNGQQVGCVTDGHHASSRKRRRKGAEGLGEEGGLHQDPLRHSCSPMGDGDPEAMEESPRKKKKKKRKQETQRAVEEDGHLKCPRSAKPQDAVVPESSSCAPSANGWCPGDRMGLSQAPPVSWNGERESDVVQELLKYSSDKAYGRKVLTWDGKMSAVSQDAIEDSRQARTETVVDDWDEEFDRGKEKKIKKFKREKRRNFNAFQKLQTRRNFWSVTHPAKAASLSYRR
Procedure, shortened: as §1

USP38 = molecular target: T2, USP38 (UniProt Q8NB14)
T2 sequence (whole entry): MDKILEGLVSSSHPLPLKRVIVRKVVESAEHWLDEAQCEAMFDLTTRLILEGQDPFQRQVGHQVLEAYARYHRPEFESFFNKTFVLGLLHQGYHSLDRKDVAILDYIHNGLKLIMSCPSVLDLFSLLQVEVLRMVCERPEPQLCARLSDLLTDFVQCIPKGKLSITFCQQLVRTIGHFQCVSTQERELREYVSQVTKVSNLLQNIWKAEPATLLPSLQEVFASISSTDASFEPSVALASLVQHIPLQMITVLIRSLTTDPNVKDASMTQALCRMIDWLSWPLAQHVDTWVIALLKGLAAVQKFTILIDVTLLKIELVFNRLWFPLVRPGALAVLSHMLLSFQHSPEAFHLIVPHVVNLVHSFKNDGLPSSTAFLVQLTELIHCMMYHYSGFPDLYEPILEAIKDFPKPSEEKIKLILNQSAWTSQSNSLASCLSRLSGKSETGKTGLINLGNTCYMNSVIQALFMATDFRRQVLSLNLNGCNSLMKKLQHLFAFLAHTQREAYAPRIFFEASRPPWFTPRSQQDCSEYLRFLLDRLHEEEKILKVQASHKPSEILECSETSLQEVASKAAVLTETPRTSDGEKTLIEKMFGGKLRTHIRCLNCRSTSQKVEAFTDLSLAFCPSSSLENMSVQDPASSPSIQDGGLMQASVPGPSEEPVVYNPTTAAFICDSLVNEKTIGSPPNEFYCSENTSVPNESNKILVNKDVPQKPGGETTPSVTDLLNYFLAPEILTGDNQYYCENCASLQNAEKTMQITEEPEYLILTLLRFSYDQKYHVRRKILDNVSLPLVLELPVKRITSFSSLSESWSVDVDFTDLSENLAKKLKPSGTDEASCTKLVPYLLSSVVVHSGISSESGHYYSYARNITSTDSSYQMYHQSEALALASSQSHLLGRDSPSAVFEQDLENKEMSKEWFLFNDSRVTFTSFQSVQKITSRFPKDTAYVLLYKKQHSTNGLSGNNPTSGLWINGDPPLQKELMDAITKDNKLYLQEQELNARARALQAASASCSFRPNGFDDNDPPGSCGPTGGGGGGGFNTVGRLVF
Procedure, shortened: as §1

USP39 = molecular target: T3, USP39 (UniProt Q53GS9)
T3 sequence (whole entry): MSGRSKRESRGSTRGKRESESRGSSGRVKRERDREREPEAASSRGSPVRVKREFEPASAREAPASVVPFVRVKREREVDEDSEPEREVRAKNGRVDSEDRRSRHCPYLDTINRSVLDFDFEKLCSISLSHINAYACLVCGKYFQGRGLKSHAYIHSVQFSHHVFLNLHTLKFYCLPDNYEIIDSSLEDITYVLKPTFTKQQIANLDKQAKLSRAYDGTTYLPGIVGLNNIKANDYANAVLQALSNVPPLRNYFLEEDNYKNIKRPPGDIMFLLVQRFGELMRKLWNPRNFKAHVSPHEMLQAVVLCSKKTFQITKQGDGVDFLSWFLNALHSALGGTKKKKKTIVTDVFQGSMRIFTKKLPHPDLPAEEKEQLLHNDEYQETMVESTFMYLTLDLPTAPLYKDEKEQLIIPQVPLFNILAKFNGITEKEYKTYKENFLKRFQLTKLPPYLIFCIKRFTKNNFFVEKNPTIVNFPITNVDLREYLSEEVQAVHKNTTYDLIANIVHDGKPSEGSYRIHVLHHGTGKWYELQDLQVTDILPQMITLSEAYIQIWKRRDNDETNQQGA
Procedure, shortened: as §1

USP4 = molecular target: T4, USP4 (UniProt Q13107)
T4 sequence (whole entry): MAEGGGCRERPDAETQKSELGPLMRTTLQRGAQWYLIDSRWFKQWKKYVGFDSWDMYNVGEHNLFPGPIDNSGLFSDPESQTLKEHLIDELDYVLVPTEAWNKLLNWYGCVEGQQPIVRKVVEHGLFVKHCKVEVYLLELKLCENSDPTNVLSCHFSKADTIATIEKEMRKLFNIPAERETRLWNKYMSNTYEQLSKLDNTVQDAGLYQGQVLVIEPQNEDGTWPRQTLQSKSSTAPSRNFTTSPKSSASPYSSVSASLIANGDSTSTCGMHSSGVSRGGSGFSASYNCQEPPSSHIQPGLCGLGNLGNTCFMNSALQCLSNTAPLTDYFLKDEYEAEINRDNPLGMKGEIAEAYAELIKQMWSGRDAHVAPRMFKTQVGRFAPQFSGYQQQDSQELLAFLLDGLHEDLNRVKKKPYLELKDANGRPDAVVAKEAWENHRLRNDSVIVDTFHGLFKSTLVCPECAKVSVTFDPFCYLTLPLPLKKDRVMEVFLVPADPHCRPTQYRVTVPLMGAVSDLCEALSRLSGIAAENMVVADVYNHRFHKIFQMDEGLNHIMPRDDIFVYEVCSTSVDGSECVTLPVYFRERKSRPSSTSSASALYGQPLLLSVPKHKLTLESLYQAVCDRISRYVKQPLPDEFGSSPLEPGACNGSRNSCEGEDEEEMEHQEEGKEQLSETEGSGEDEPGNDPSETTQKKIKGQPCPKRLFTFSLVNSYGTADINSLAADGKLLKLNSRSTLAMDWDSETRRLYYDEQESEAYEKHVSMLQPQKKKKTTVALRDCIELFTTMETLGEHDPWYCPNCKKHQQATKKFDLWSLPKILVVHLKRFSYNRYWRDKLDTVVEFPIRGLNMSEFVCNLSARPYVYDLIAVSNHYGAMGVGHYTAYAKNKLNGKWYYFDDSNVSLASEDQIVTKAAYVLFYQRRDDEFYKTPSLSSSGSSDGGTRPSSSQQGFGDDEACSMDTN
Procedure, shortened: as §1

Measured: log2 ratio of Biotin-Ahx-Ub-VS probe labelling

O=C(CCl)N1CCC(c2ccn[nH]2)C1 (stereo not given)
inactive: USP34 0.0363 | USP36 -0.353 | USP38 -0.148 | USP39 0.00596 | USP4 -0.113
